These results are taken from PubChem BioAssay.

A short description of assay [1]: binders of probe aFSTL3 on microarray, primary screen, stem cell growth factor project, biochemical, small-molecule microarray, fluorescence 635/667 (AID 1064).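 Also: measures binding of the biotinylated anti-FSTL3 antibody to printed compounds.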 As to conditions: higher = more signal.
The nature of assay [2]: binders from COS7 lysate, DM2A8 probe, primary screen, torsin A project, cell lysate, small-molecule microarray, fluorescence 635/667 (AID 1065). The following applies: higher = more signal, COS7 lysate expressing mutant human TOR1A.
Assay [3] in a line: binders of probe aFGF2 on microarray, primary screen, stem cell growth factor project, biochemical, small-molecule microarray, fluorescence 635/667 (AID 1067).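 Also: measures binding of biotinylated aFGF2 protein to printed compounds on slides; z-score merges feature fluorescence and signal-to-noise across triplicate slides.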 The following applies: higher = more signal.
The nature of assay [4]: binders of probe aFGF10 on microarray, primary screen, stem cell growth factor project, biochemical, small-molecule microarray, fluorescence 635/667 (AID 1071).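 Also: score merges 667 nm spot intensity and signal to noise from triplicate slides.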 The following applies: higher = more signal.
Assay [5] has as its target Neurogenic locus notch homolog protein 2 (Homo sapiens) (UniProt Q04721). Kind of assay: Notch2 binders on small-molecule microarrays, primary screen, biochemical, small-molecule microarray, 635 nm fluorescence, stem cell growth factors (AID 1073). As to conditions: Notch2 binding, higher = more signal.
The target in assay [6] is Pro-neuregulin-1, membrane-bound isoform (Homo sapiens) (UniProt Q02297). Kind of assay: NRG1 binders on small-molecule microarrays, primary screen, psychiatric disease protein project, biochemical, small-molecule microarray, fluorescence 635/667 (AID 1075).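 Also: score combines 667 nm spot fluorescence with signal to noise.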 As to conditions: NRG1 binding, 635 nm fluorescence, higher = more signal.
Pro-neuregulin-1, membrane-bound isoform (Homo sapiens), sequence (Q02297 whole entry, looked up, the tested form may be a part, canonical isoform): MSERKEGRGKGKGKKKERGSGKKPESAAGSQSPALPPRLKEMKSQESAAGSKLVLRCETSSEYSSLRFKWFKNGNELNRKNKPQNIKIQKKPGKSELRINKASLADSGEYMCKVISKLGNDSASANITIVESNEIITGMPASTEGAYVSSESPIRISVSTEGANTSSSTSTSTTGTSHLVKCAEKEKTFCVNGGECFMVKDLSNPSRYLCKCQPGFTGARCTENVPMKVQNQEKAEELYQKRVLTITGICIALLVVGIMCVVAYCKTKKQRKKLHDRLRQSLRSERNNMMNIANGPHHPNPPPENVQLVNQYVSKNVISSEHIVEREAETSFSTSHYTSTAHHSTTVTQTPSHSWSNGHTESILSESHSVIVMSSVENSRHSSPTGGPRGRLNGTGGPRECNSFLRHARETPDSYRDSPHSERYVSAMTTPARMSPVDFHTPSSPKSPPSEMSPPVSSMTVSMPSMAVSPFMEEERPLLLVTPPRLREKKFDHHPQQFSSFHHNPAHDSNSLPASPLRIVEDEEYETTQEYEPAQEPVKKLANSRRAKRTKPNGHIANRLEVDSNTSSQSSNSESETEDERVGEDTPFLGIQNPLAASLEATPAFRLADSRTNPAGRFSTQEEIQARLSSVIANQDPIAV
In assay [7] the test system is Neuregulin-1 EGF-like domain. Kind of assay: binders of neuregulin-1 EGF-like domain, primary screen, biochemical, small-molecule microarray, 635 nm fluorescence (AID 1081).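 Also: binding of the protein to compounds printed on small-molecule microarray slides.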 The following applies: small-molecule microarray binding, higher = more signal.
The nature of assay [8]: FRG1 promoter luciferase signal modulators, primary screen, FRG1 inhibition for FSHD, cell-based, C2C12 myotubes, firefly/Renilla luciferase, luminescence (AID 1084). The following applies: higher = more signal, called active from +8 up or from −8 down.
A short description of assay [9]: binders of probe aFST on microarray, primary screen, stem cell growth factor project, biochemical, small-molecule microarray, fluorescence 635/667 (AID 1086).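 Also: score merges 667 nm fluorescence with signal-to-noise of each printed compound spot.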 The following applies: higher = more signal.
The nature of assay [10]: binders of probe aHhip on microarray, primary screen, stem cell growth factor project, biochemical, small-molecule microarray, fluorescence 635/667 (AID 1087).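 Also: score merges spot fluorescence at 667nm with spot signal to noise ratio.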 As to conditions: higher = more signal.

Calls of active or inactive are those of the source.

Neurogenic locus notch homolog protein 2 (Homo sapiens), sequence (Q04721 whole entry, looked up, canonical isoform): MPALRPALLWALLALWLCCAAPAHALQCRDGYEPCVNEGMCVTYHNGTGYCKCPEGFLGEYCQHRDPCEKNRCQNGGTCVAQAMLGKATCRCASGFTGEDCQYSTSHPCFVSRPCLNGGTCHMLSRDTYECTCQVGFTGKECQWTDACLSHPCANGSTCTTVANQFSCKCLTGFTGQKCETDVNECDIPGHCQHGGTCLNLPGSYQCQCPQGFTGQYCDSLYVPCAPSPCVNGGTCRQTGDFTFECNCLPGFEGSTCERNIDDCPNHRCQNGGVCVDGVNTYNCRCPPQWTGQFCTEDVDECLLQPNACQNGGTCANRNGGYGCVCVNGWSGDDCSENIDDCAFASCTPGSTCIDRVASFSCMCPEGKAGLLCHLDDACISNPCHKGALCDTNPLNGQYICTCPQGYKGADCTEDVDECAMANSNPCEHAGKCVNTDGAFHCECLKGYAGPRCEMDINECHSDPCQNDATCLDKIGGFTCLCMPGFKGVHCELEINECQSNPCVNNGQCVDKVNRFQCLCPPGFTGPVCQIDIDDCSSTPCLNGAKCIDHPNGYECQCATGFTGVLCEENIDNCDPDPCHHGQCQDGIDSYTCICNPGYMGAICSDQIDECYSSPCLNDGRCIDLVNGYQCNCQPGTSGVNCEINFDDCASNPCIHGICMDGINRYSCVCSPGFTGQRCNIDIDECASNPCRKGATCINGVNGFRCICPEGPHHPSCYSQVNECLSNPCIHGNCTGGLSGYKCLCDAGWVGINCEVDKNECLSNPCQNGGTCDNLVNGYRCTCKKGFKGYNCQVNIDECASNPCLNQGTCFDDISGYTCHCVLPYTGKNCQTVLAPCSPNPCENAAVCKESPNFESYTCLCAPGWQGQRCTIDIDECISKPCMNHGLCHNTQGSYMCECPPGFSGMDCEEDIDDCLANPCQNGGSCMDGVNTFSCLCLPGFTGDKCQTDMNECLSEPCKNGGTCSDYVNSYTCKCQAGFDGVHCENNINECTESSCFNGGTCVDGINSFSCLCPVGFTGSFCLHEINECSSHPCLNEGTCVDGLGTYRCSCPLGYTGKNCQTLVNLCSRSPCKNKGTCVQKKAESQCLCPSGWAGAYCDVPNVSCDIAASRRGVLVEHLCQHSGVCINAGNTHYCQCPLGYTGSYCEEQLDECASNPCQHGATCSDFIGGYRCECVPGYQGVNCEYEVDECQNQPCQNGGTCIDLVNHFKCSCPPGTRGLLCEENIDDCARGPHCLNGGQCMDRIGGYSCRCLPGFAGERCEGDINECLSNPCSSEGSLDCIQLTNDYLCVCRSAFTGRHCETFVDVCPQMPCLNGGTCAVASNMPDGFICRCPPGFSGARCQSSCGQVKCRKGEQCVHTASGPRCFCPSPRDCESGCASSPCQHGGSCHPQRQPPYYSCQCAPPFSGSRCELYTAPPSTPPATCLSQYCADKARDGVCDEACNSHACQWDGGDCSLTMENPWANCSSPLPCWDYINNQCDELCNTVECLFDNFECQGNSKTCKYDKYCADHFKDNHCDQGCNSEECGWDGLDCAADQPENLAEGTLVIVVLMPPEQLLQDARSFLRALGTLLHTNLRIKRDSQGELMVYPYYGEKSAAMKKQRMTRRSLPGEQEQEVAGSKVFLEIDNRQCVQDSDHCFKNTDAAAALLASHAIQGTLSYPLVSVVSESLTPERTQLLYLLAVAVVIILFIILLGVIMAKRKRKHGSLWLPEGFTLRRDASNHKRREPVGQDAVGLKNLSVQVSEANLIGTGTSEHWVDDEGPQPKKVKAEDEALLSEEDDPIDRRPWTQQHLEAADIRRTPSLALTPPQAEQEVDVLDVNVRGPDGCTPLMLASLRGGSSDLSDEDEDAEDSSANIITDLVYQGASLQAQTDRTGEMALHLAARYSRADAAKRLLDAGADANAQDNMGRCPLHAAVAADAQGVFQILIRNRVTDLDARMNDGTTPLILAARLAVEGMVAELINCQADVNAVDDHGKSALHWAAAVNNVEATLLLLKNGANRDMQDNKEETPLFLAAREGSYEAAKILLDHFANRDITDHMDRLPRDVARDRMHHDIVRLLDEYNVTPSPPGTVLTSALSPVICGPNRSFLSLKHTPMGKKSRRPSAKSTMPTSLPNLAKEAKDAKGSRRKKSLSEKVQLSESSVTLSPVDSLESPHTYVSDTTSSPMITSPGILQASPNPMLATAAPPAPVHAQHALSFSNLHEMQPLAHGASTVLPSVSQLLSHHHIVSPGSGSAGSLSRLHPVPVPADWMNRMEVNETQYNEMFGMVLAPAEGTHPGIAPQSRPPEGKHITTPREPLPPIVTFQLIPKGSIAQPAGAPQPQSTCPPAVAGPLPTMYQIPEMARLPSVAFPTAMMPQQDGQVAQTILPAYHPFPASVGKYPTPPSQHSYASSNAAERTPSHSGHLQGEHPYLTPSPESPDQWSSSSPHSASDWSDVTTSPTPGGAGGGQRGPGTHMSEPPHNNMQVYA

Take `COCCOC(=O)N1C(=O)[C@@]2(c3ccccc31)[C@H](c1ccccc1OCCO)N1[C@H](c3ccccc3)[C@H](c3ccccc3)OC(=O)[C@H]1[C@@H]2C(=O)N1CCCCCCC1`: the composite z-score amounted to 4.11 in [1]; 2.32 in [2]; 0.959 in [3]; 1.32 in assay [4]; 1.78 in assay [5]; 2.25 in assay [6]. The composite z-score in assay [7] amounted to 1.39; in [9], 3.36; in [10], 2.53. Further, in [8], the z-score was -3.81 (inactive).

With `C=C[C@@H](OC)[C@H](OC(=O)Nc1ccc(OC)cc1)c1ccc(OC)c(O)c1`, the composite z-score in assay [1] is 0.54; in assay [2] it was -0.998; in assay [3], -0.087; in assay [4], -0.624; in assay [5] it was -1.06; in assay [6] it was -0.401. The figures for the composite z-score in [7], in assay [9] and in [10] were 1.23, -0.857 and 0.0505, respectively. The z-score in assay [8] was 3.56 (inactive).

Turning to `CCOC(=O)C[C@H]1[C@H](OC(=O)c2ccccc2-c2ccccc2)[C@@H](NC(=O)c2ccc3ccccc3n2)c2cc(OCCCO)ccc2N1C(=O)c1ccccc1`, the composite z-score in assay [1] was -0.384; in assay [2], 0.491; in assay [3], -0.0752; in assay [4], 0.331; in assay [5], 0.417; in [6], 0.288. For the same compound, the composite z-score in [7] was found to be 0.666; in [9], 0.377; in [10], 0.0401. For the same compound, the z-score in assay [8] is -0.764 (inactive).

On to `CCOC(=O)C[C@H]1[C@H](OC(=O)c2ccc(-c3ccccc3)cc2)[C@@H](NC(=O)Cc2ccc(OC)cc2)c2cc(OCCCO)ccc2N1C(=O)Cc1ccc(OC)cc1`, for which the composite z-score was -0.278 in assay [1]; -0.236 in [2]; -0.101 in [3]; 0.102 in [4]; 0.216 in assay [5]; 0.243 in assay [6]. For the same compound, the composite z-score was -0.29 in assay [7], 0.3 in assay [9] and -0.154 in assay [10]. In addition, the z-score in assay [8] is -0.362 (inactive).

As for `C=CCNC(=O)[C@H]1[C@@H]2C(=O)O[C@@H](c3ccccc3)[C@@H](c3ccccc3)N2[C@@H](c2ccc(OCCO)cc2)[C@]12C(=O)Nc1ccc(C#CCNC(N)=O)cc12`, the composite z-score was 0.264 in assay [1]; 0.311 in [2]; 0.0015 in [3]; 0.641 in [4]; 0.112 in [5]; 0.883 in assay [6]. In addition, the composite z-score was 0.817 in assay [7], 1.28 in [9] and 0.0623 in [10]. Besides, the z-score in [8] was -0.651 (inactive).

As to `CCCCC(=C=CC[C@H](O)c1ccc(OCCO)cc1)C[C@H](O)COCc1ccccc1`, the composite z-score in assay [1] is -0.117; in [2] it was -0.366; in assay [3], -0.0409; in assay [4], 0.692; in assay [5] it was -0.238; in assay [6] it was 1.06. Besides, the composite z-score is 0.879 in [7], -0.0834 in assay [9] and 0.152 in assay [10]. In addition, the z-score in [8] is -0.947 (inactive).

Consider `[N-]=[N+]=NCc1ccccc1[C@H]1OC(c2ccc(OCCCO)cc2)=N[C@@]1(Cc1ccccc1)C(=O)NCCN1CCOCC1`, for which the composite z-score in assay [1] is -0.714; in [2], 0.614; in [3] it was -0.0627; in [4] it was 1.09; in assay [5] it was 1.49; in assay [6], 1.34. Moreover, the composite z-score in [7] was 1.23; in assay [9], 0.213; in assay [10], -0.0994. Moreover, the z-score in assay [8] is -0.731 (inactive).

With `COCCOC(=O)N1C(=O)[C@@]2(c3cc(C#CCCO)ccc31)[C@H](C(=O)N1CCCCCCC1)[C@H]1C(=O)O[C@H](c3ccccc3)[C@H](c3ccccc3)N1[C@@H]2c1ccccc1OCCO`, the composite z-score worked out at 3.32 in [1]; 0.659 in assay [2]; 0.688 in [3]; 0.473 in assay [4]; 1.43 in [5]; 1.85 in assay [6]. In addition, the composite z-score in assay [7] was determined as 1.18; in assay [9] it was 3.07; in [10], 0.891. Besides, the z-score in assay [8] is 0.253 (inactive).

For the compound `COc1ccc(C#Cc2ccc3c(c2)[C@]2(C(=O)N3)[C@H](c3ccc(OCCO)cc3)N3[C@H](c4ccccc4)[C@H](c4ccccc4)OC(=O)[C@H]3[C@@H]2C(=O)N2CCc3cc(OC)c(OC)cc3C2)cc1`, the composite z-score in [1] was -0.253; in assay [2] it was 0.447; in assay [3], -0.0746; in assay [4] it was 0.862; in [5], 1.2; in assay [6], 1.78. Also, the composite z-score in [7] was 1.16; in assay [9] it was 0.0959; in assay [10] it was -0.623. In addition, in [8], the z-score was 1.14 (inactive).

Turning to `[N-]=[N+]=NCc1ccccc1[C@@H]1OC(c2ccc(OCCCO)cc2)=N[C@]1(Cc1ccccc1)C(=O)NCCN1CCOCC1`, the composite z-score in assay [1] was 0.32; in assay [2], 0.0026; in [3], 0.159; in assay [4], 1.1; in assay [5], 1.4; in assay [6], 1.25. Moreover, the composite z-score is 1.23 in assay [7], 1.09 in [9] and -0.126 in [10]. Also, the z-score in assay [8] is 0.106 (inactive).
